Test [1] in a line: NCI Yeast Anticancer Drug Screen. Data for the rad50 strain (AID 155).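 Further: 0% = growth of vehicle-only cultures of the same strain.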 The settings on record: S. cerevisiae rad50 strain growth inhibition; at 50.0 µM; hits give high values. The procedure, abridged: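 DNA repair mutant yeast, compound exposure, growth read-out; inhibition is taken relative to vehicle.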
Test [2] in a line: NCI Yeast Anticancer Drug Screen. Data for the mec2-1 strain (AID 157). The settings on record: S. cerevisiae mec2-1 strain, at 50.0 µM, hits give high values. The procedure, abridged: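 Readout is yeast growth inhibition, normalised to vehicle-treated controls, in the mec2-1 strain exposed to compound.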
Test [3] in a line: NCI Yeast Anticancer Drug Screen. Data for the sgs1 mgt1 strain (AID 161).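 Further: 0% = growth of cultures given vehicle only.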 The settings on record: S. cerevisiae sgs1 mgt1 strain, at 50.0 µM, hits give high values. The procedure, abridged: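 Growth of a repair-deficient yeast mutant was monitored after compound treatment and expressed as inhibition relative to vehicle-treated cultures.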
Test [4] in a line: NCI Yeast Anticancer Drug Screen. Data for the cln2 rad14 strain (AID 165).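 Further: 0% = growth equal to vehicle treated cultures.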 The settings on record: S. cerevisiae cln2 rad14 strain, at 50.0 µM, hits give high values. In short, it runs like this: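 Relative to vehicle controls, growth inhibition of compound-treated cln2 rad14 yeast was recorded.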
Test [5] is described as follows: NCI Yeast Anticancer Drug Screen. Data for the bub3 strain (AID 167). The settings on record: S. cerevisiae bub3 mutant strain, at 50.0 µM, hits give high values. The procedure, abridged: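 In this screen, a yeast mutant lacking normal mitotic checkpoint function is challenged with compound. Relative growth versus vehicle gives the inhibition value.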
Test [6] in a line: NCI Yeast Anticancer Drug Screen. Data for the mlh1 rad18 strain (AID 175). The settings on record: S. cerevisiae mlh1 rad18 strain growth inhibition; at 50.0 µM; hits give high values. The procedure, abridged: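 Test agents were incubated with a yeast strain of defined genotype (DNA damage repair defect). Inhibition of growth was derived by comparison with vehicle-exposed cultures.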

Compounds without any hit were thinned out: in the full panel of roughly 79,000, 15% have a hit. Unmarked numbers belong to inactive results. Active and inactive are the calls of the source. No stated cut-off is given here; in the data, active means growth inhibition above about 70%; inactive means the rest.

For the molecule `O=c1n(-c2ccc(Cl)c(Cl)c2)c(=O)n(-c2ccc(Cl)c(Cl)c2)c(=O)n1-c1ccc(Cl)c(Cl)c1`, the growth inhibition in test [1] is 3.5%; in test [2], 5.25%; in test [3] it was 9.35%; in test [4], -44.1%; in test [5] it was -3.85%; in test [6], 4.3%.
In the case of `N#CC(c1ccccc1)N(CCc1ccccc1)C(=O)Oc1ccccc1` (stereo not given), the growth inhibition in test [1] was -14.6%; in test [2] it was -19.6%; in test [3], -8.3%; in test [4], -18.2%; in test [5], -40.3%; in test [6], -30.9%.
On to `CCC(OC(C)=O)c1ccccc1` (stereo not given), for which the growth inhibition in test [1] was 12.8%; in test [2], 17.2%; in test [3], 11.5%; in test [4] it was 6.45%; in test [5], 27.4%; in test [6], 1.5%.
As for `CCOC(=O)c1ccc(NC(=O)Nc2cc(C(F)(F)F)ccc2Cl)cc1`, the growth inhibition in test [1] is 89.2% (active); in test [2] it was 28.3%; in test [3], 92.9% (active); in test [4] it was 92.2% (active); in test [5] it was 86.7% (active); in test [6], 94% (active).
For `O=[N+]([O-])c1ccc2nc(C(F)(F)F)cc(Cl)c2c1`, the growth inhibition was 7.35% in test [1]; 5.3% in test [2]; 2% in test [3]; -66.9% in test [4]; -1.1% in test [5]; -9.75% in test [6].
